Experimental data from PubChem BioAssay (NCI).
This is part of a sample that, as a whole, favours compounds with a hit. Of some 83,000 tested, about 20% had one in any assay.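 Single-dose data. Exposure time 48 hours. Values below 10 considered active.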 Active and inactive are the calls of the source.

These compounds were tested on SW-620 colon (assay: NCI-60 one-dose screen, 48 h (100 = growth as untreated, 0 = no growth, -100 = all killed)). Conditions: 10 µM unless noted.

Compound | growth
COc1cc(C2CC(c3ccccc3)=NN2C=O)ccc1Oc1nc2c(c(=O)n(C)c(=O)n2C)n1C (stereo not drawn) | 97.9% (inactive)
COc1ccc2[nH]cc(C3(c4c[nH]c5ccc(OC)cc45)C(=O)Nc4ccc(F)cc43)c2c1 | 25.9% (inactive)
CC1=CC(=O)OC1C/C=C(\C)CCC1[C@@]2(C)CCC[C@@](C)(C(=O)O)C2CC[C@@]1(C)O (stereo partly drawn) | 32.4% (inactive)
CC1=C(/C=C/C(C)=C/C=C(C(=O)O)\C(C)=C\C(=O)O)C(C)(C)CCC1 | 108% (inactive)
CCN(CCC#N)c1ccccc1 | 101% (inactive)
CCCCOC(=O)c1cc(O)c(O)c(O)c1 | 80.2% (inactive)
COc1cccc(-c2nc3sccn3c2-c2ccnc(NCCN3CCCNS3(=O)=O)n2)c1 | 127% (inactive)
CC(=O)Oc1ccccc1C(=O)Nc1ncc([N+](=O)[O-])s1 | 26.7% (inactive)
Cc1ccc([C@H]2c3[nH]c4ccccc4c3C[C@H]3C(=O)N(CCCCCCC(=O)NO)CC(=O)N23)cc1 | 36.5% (inactive)
COc1ccc(-c2cc(-c3cn(-c4cccc(Cl)c4)nc3-c3ccc(OC)cc3)[nH]c(=S)n2)cc1 | 66.6% (inactive)
CCn1c(Cc2ccccc2Nc2c(Cl)cccc2Cl)nnc1SCC(=O)Nc1ccccc1C(F)(F)F | 99.3% (inactive)
COc1cc(/C=C/c2cc(/C=C/c3ccc(O)c(OC)c3)n(C(=O)c3ccccc3Br)n2)ccc1O | 20.9% (inactive)
CCOC(=O)C(Cc1ccccc1)n1c(O)c(/C=N/c2ncc(Cc3ccc(Cl)cc3Cl)s2)sc1=S (stereo not drawn) | 12% (inactive)
Cc1nn(-c2cccc(Cl)c2)c(C)c1N=Nc1ccc(Br)cc1 | 103% (inactive)
O=C(N/N=C\c1cc(Br)ccc1O)c1ccncc1 | 37.7% (inactive)
CC(C)OC1OC(OC(C)C)C(OC(C)C)OC1OC(C)C (stereo not drawn) | 96.2% (inactive)
COc1ccc2c(c1)C1=NN(C(=O)CO)[C@H](c3ccc(OC(F)(F)F)cc3)[C@@H]1CC2 | 109% (inactive)
Cn1c(-c2ccccc2)cc(=O)n1-c1ccccc1 | 117% (inactive)
CC(C)(C)c1ccc(C(=O)Nc2sc3cc(O)ccc3c2C(N)=O)cc1 | 53.6% (inactive)

Compound | growth
O=C1N(Cc2ccccc2Cl)c2ccccc2C12NN=C(c1ccccc1)S2 (stereo not drawn) | 47.6% (inactive)
CC(=O)c1ccc(N2C(=O)c3ccc(Oc4ccccc4)cc3C2=O)cc1 | 98.8% (inactive)
CC1CCCN(CCCCOc2ccc(-c3ccc(C#N)cc3)cc2)C1 (stereo not drawn) | 96.8% (inactive)
CNC(=O)c1c(NC(=O)c2cccc(C(F)(F)F)c2)sc2c1CCC(=O)C2 | -17.8% (active)
OC(COCc1ccccc1)COCc1ccccc1 | 110% (inactive)
CN1CCCN(CCNc2nccc(-c3c(-c4cccc(O)c4)nc4sccn34)n2)S1(=O)=O | 71% (inactive)
CC(=O)NC1C(O[C@H]2C[C@H]3[C@@H]4CC=C5C[C@@H](O)CC[C@]5(C)[C@H]4CC[C@]3(C)[C@H]2[C@H](C)C(=O)CCC(C)C)OCC(O)C1O (stereo partly drawn) | 49.4% (inactive)
CN(C)c1nc(-c2cccs2)n2nc(-c3ccc(Cl)cc3)cc2n1 | 56.8% (inactive)
O=C1NN(C(=O)c2ccccc2)C(c2ccc(Cl)c(Cl)c2)=C/C1=C\c1ccccc1[N+](=O)[O-] | 13.7% [6.75 µM] (inactive)
COc1ccc(C(=O)OC2C(OC3C(O)COC(O[C@H]4C[C@H]5[C@@H]6CC=C7C[C@@H](O)CC[C@]7(C)[C@H]6CC[C@]5(C)[C@H]4[C@H](C)C(=O)CCC(C)C)C3OC(=O)C(C)C)OCC(O)C2O)cc1 (stereo partly drawn) | -19.5% (active)
CCSCC1CC(O)(c2ccccc2)C(c2ccccc2)C(c2ccc(F)cc2)O1 (stereo not drawn) | -25.8% (active)
Nc1c(N)c2ccccc2c2ccccc12 | 103% (inactive)
Cc1csc(N/N=C/c2ccncc2)n1 | 103% (inactive)
COc1ccc(-c2cc(C(=O)Nc3ccc(C)cc3)nc3[nH]c(=O)sc23)cc1 | 77.2% (inactive)
COc1ccccc1-[n+]1cc(-c2ccc(-c3ccccc3)cc2)n2c1CCCCC2 | 14.6% (inactive)
COc1ccc(/C=N/NC(N)=S)c(OC)n1 | 108% (inactive)
Nc1c(Br)cc2c(c1Br)Cc1cc(Cl)ccc1-2 | 98.2% (inactive)
Nc1nc(NC2CC2)cc(-c2cccc(Cl)c2Cl)n1 | 21.5% (inactive)
COc1cc2c(c(OC)c1O)C(=O)C(OC)C(c1ccc(O)c(O)c1)O2 (stereo not drawn) | 22.6% (inactive)
